Data as given in PubChem BioAssay AID1259343 (VanderVen Lab, College of Veterinary Medicine, Cornell …, 2017).
Several values for one entry are separate records, joined by “and”; a condition that tells them apart may be missing. Equal values may be shown once. The campaign covered roughly 6,200 compounds. About 2,900 (47%) were called active. Cut-off read from the data, not from the text of the source: active = inhibition above about 50%; inactive = the rest. So high a share suggests a set chosen from earlier hits. The list shows a part of the results. Some structures have more than one record in an assay (separate samples or runs), and their calls can disagree.

Test: Mycobacterium tuberculosis growth inhibition, primary screen (AID 1259343)
Conditions: inhibition: at 10 µM, stronger effect = higher value; outcome: 10 uM

SMILES | inhibition
Cc1nn(S(=O)(=O)c2cccc([N+](=O)[O-])c2)c(C)c1S(=O)(=O)N1CCCC(C)C1 (stereo not drawn) | -15.4% (inactive)
Cc1cccc(C)c1-c1ccc(-c2nn[nH]n2)cc1 | 70.6% (active)
COCC(=O)N1CCC(C(=O)Nc2ccc(-c3cccc(C)c3)cc2)CC1 | inactive
CCOc1cc(C(=O)Nc2cc(C)nn2-c2nc(C)cc(=O)[nH]2)cc(OCC)c1OCC | 100% (active)
Cc1ccc(C)c2c3c([nH]c12)-c1nonc1CC3 | 34.5% (inactive)
c1ccc(COc2ccc3c(C4CC4)noc3n2)cc1 | 76.3% (active)
COc1cccc(C2CC2C(=O)Nc2cnc(C3CC3)nc2)c1 (stereo not drawn) | 37.3% (inactive)
CCCc1cc(=O)n2[nH]c(C)c(-c3ccccc3)c2n1 | 78.8% (active) and -6.08% (inactive)
O=C(Nc1nc(C2CC2)cs1)c1cc2ccccc2cc1O | 11.4% (inactive)
O=C(CCc1nnc(Cc2ccc(-c3ccccc3)cc2)o1)NCc1cccnc1 | inactive
c1ccc(OCCSc2nnc3sc4ccccc4n23)cc1 | 40.3% (inactive)
Cc1nc([N+](=O)[O-])cn1CCC(=O)NOCc1ccccc1 | -5.24% (inactive)
S=C(Nc1ccc2c(c1)OCO2)Nc1ccccc1Cl | 19.5% (inactive)
Cc1oc(-n2cccc2)c(C#N)c1C(=O)OCc1cc(=O)n2c(C)csc2n1 | -7.14% (inactive)
COc1ccc2oc(=O)cc(-c3cc4cc(Br)ccc4o3)c2c1 | -2.37% (inactive)
Cc1ccc(NC(=O)c2cc3c(C(F)(F)F)cc(=O)[nH]c3o2)c(Cl)c1 | 101% (active)
O=c1c(-c2cccc(Br)c2)[n+]([O-])c2ccccc2n1O | 5.77% (inactive)
NCCc1cccc(OCCCc2ccccc2)c1 | 57.2% (active)
COc1ccc(CN2CCN(c3ncnc4c3cnn4-c3ccccc3)CC2)cc1F | 82.1% (active)
CC(Sc1n[nH]c(-c2ccc(Cl)cc2)n1)C(=O)NCc1ccco1 (stereo not drawn) | 42% (inactive)
CCc1ccc(C(C)NC(=O)c2ccc(S(=O)(=O)C(F)F)cc2)cc1 (stereo not drawn) | -35.3% (inactive)
CS(=O)(=O)NCc1cccc(-c2ccc(C#N)s2)c1 | 2.92% (inactive)
C=CCn1nnc(NC(=O)c2ccc(OCC(C)C)cc2)n1 | 30.5% (inactive)
O=C(Nc1ccc(Oc2ccccc2)nc1)C1CCN(Cc2cccc3nonc23)CC1 | inactive
Cc1ccc(C(=O)NCC2CCCCC2)c(C2CCN(C(=O)c3ccccc3)CC2)n1 | 31.2% (inactive)

SMILES | inhibition
COc1ccc(-c2noc(CN3CCC(O)(c4cccc(C(F)(F)F)c4)CC3)n2)cc1 | 56.9% (active)
CC(=NNC(=O)NC1CCCCC1)c1ccco1 | -56.6% (inactive)
CC(=O)Nc1sc2c(c1-c1nc3ccccc3s1)CCN(C(C)C)C2 | 68.3% (active)
O=C(/C=C/c1cccc([N+](=O)[O-])c1)n1cnc2ccccc21 | 96.9% (active)
CC(O)CNCCCCOc1ccc(OCc2ccccc2)cc1 (stereo not drawn) | 96.8% (active)
FC(F)(F)c1cc(Cl)c2nnc(SCCN3CCSCC3)n2c1 | -6.99% (inactive)
O=C(Oc1ccc2ccccc2c1)c1cccs1 | 86.7% (active)
OCC#Cc1csc(CN2CCN(c3nccc4ccccc34)CC2)c1 | 51.9% (active)
COC(=O)c1ccc(C(=O)NNc2nc3c(C)cccc3s2)cc1 | 99.7% (active)
CC1(C)CC[C@@]2(C(=O)O)C(C1)C1=CCC3[C@@]4(C)CC[C@H](O)C(C)(C)C4CC[C@@]3(C)[C@]1(C)C[C@@H]2O (stereo partly drawn) | 69.3% (active)
OC(c1ccc(Cl)cc1)c1ccc(OC(F)F)cc1 (stereo not drawn) | 19.4% (inactive)
Clc1ccccc1CSc1nnc(-c2ccc3c(c2)OCO3)o1 | 1.82% (inactive)
O=S(=O)(Nc1ccc(F)c(F)c1)c1cc(Cl)ccc1Cl | 95.3% (active)
Cc1cccc(CC(=O)N(C)CC2Cc3ccccc3O2)c1 (stereo not drawn) | 21% (inactive)
CC(=O)Nc1ccc(OCc2cccc(C(F)(F)F)c2)cc1 | 57.6% (active)
OCC1(Cc2ccccc2)CCN(Cc2cc3ccccc3s2)CC1 | 30.1% (inactive)
O=C(NC1CC1)N1CCN(Cc2ccc(-c3ccccc3F)s2)CC1 | 97.6% (active)
O=[N+]([O-])c1ncc[nH]1 | 43.1% (inactive)
Cn1c(=O)c2c(ncn2CCOC(=O)c2cc(=O)[nH]c3ccccc23)n(C)c1=O | -7.86% (inactive)
COc1cccc(-c2cc(N)c(=O)n(Cc3ccc(C(F)(F)F)cc3)n2)c1 | 22.8% (inactive)
NC(N)=NCCCCN=C(N)N | 0.43% (inactive)
O=C1c2ccc([N+](=O)[O-])cc2C(=O)N1CNc1ccc2c(c1)oc1ccccc12 | 86.3% (active)
C(=Cc1ccccc1)C=NNc1nn[nH]n1 | 86.6% (active)
Cc1cc(=O)[nH]c(NN=Cc2c3ccccc3cc3ccccc23)n1 | 49.1% (inactive)
Cc1cc(=O)[nH]c(-n2nc(-c3cccs3)cc2NC(=O)c2cccs2)n1 | 98.9% (active)

SMILES | inhibition
CC(C)c1csc(C2CCN(C(=O)CCc3ccsc3)CC2)n1 | 83.6% (active)
O=C(Nc1cccc(-c2cccc(Cl)c2)c1)C1CCN(C(=O)c2cccnc2)CC1 | inactive
COc1cccc(OCc2nc(-c3ccc(Br)o3)no2)c1 | 93.8% (active)
O=C(NC1CCc2ccccc21)c1ccc(-c2ccc3c(c2)OCCO3)s1 (stereo not drawn) | 34.8% (inactive)
Cc1occc1C(=O)N1CCCC(C(=O)c2ccc(Oc3ccccc3)cc2)C1 (stereo not drawn) | 17% (inactive)
CCc1cc(=O)[nH]c(-n2nc(C)cc2NC(=O)C23CC4CC(CC(C4)C2)C3)n1 | 93.6% (active)
CC1CC(C)CN(C(=O)c2cc3c(s2)CCC3)C1 (stereo not drawn) | 8.3% (inactive)
Ic1ccc(Nc2nc3nonc3nc2NCc2ccco2)cc1 | 101% (active)
CC(C)(C)OC(=O)Nc1cc2ccccc2cc1C(=O)O | 79.6% (active)
NC(=S)COc1ccc(F)cc1 | 77.8% (active)
O=C(Nc1nccs1)C1CCN(c2ccc(C(F)(F)F)cn2)CC1 | 18.4% (inactive)
c1ccc(CN2CCN(c3nc(-c4cccnc4)nc4ccccc34)CC2)cc1 | 26.4% (inactive)
CC(=NNc1nc2ccccc2[nH]1)c1ccc(C)o1 | 84.2% (active)
CC(C)c1ncc(CN2CCCC(CCc3cccc(C(F)(F)F)c3)C2)cn1 (stereo not drawn) | 93.2% (active)
CC(NC(=O)c1ccc(Cl)c([N+](=O)[O-])c1)c1ccccc1 (stereo not drawn) | 100% (active)
Cc1nc(NC(=O)c2cccc(Br)c2)oc1C | 94.3% (active)
O=[N+]([O-])c1ccccc1NCCNc1cccc2ccccc12 | 26% (inactive)
O=C(O)c1cncnc1/C=C/c1ccccc1Br | 3.04% (inactive)
CC(C)Oc1cccc(CN2CCN(c3ccnc(N(C)C)n3)CC2)c1 | 91% (active)
CCc1ccc(C(=O)Nc2ncc(C)s2)s1 | 62.1% (active)
CS(=O)(=O)N=C1C=C(S(=O)(=O)c2ccccc2)C(=O)c2ccccc21 | 30.9% (inactive)
CCCc1cc(=O)[nH]c(SCCOc2ccc(OCC)cc2)n1 | -6.11% (inactive)
COC(=O)C(C)Sc1ncnc2c1nnn2-c1ccc(OC)cc1 (stereo not drawn) | 72.2% (active)
CCCCCCSc1nnc2nc(C)cc(C)n12 | 58.4% (active)
CCCCCSc1n[nH]c(-c2ccc(C)cc2)n1 | 84.7% (active)

SMILES | inhibition
O=C(NC(=S)NC1CCCCCCC1)c1ccco1 | 63.9% (active)
CC1CCc2c(sc3nc(C(C)N4CCOCC4)[nH]c(=O)c23)C1 (stereo not drawn) | 49.6% (inactive)
CC(NCC1(c2ccccc2)CCCC1)c1nnc(-c2ccccc2)o1 (stereo not drawn) | -0.11% (inactive)
CN(Cc1ccc(-c2ccc(Cl)cc2)o1)C(=O)CCl | 90.9% (active)
Cc1ccc2c(c1)-c1c(s[s+]c1SCC(=O)c1ccccc1)C(C)(C)N2 | 18.9% (inactive)
O=C(/C=C/c1ccc(-c2cccc([N+](=O)[O-])c2)o1)N1CCCCC1 | 80.3% (active)
Cc1cc(C(=O)NCCc2ccccc2)n2nc(-c3ccccc3)cc2n1 | 81.8% (active)
C=C(C)C1Cc2c(ccc(C(=O)O)c2O)O1 (stereo not drawn) | 48.9% (inactive)
COC(=O)c1cc(C)nc(N(C)C)c1C(=O)OC | -14.7% (inactive)
Cc1ccc(C2CC(c3cccc(F)c3)=NN2C(=O)CN2CCC(Cc3ccccc3)CC2)cc1 (stereo not drawn) | 42.1% (inactive)
CCc1cc(=O)[nH]c(-n2nc(C)cc2NC(=O)c2cccs2)n1 | -29.6% (inactive)
N#Cc1ccc(NC(=O)NCc2cccs2)cc1Cl | 48.4% (inactive)
CN(C)C(=O)N1CCN(c2cc(-c3ccccc3)c3ccccc3n2)CC1 | 30.6% (inactive)
Cc1ccc(Cc2nsc(N3CCN(c4cccc(C(F)(F)F)c4)CC3)n2)cc1 | 24.1% (inactive)
CNc1snc(C)c1C(=O)OCc1ccc(-n2cccn2)cc1 | 50.2% (active)
CCNC(=O)c1ccccc1OCc1cccc(Br)c1 | 19.8% (inactive)
COc1ccc(C(N)c2csc(Nc3ccc(C(F)(F)F)cn3)n2)cc1 (stereo not drawn) | 86.2% (active)
CN(Cc1ccccc1)c1ncnc(Oc2ccc3c(c2)OCO3)c1N | 28% (inactive)
O=C(Nc1ccccc1)c1cccn(OCc2ccccc2F)c1=O | 32.1% (inactive)
CS(=O)c1nncn1CC#Cc1ccc(C(F)(F)F)cc1 (stereo not drawn) | 37% (inactive)
O=c1c2cc(O)ccc2oc2ccc(O)cc12 | 87.5% (active)
COc1ccc(OCCOc2ccccc2C#N)cc1 | 56.9% (active)
O=C(Cc1cc(-c2ccc(Cl)cc2)on1)NCCC1=CCCCC1 | 37.4% (inactive)
